Measured values taken from PubChem BioAssay.
For part of these data: Measured potencies and affinities stand elsewhere. Calls of active or inactive are those of the source. Unless noted, no rule for the calls is given here.

Key:
[1] = antimalarial activity against Dd2 strain (AID 2302;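 active = growth inhibition above 50% at the single 2 µM test dose, taken to imply half-maximal potency below 2 µM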;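 also: 0% = DMSO untreated growth and 100% = chloroquine plus artemisinin killed control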); details: P. falciparum Dd2 in RBCs, LDH growth readout, 72 h; at 2 µM; hits give high values
[2] = human hepatoma cell viability loss – ATP luminescence, cytotoxicity control for P. falciparum antimalarial project, primary screen (AID 2303;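 active = inhibition above 50%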;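 also: 0% = DMSO wells and 100% = digitonin-killed cells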); details: HepG2 viability, 24-48 h, at 10 µM, hits give high values
[3] = target: L-lactate dehydrogenase (Plasmodium falciparum (isolate CDC / Honduras)) (UniProt Q27743); experiment: PfLDH activity inhibition – cell lysate, 3D7 strain, counter-screen for P. falciparum growth inhibition project (AID 2304);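 also: 0% = vehicle and 100% = reference inhibitor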; details: P. falciparum 3D7 crude extract, LDH APAD/NBT absorbance; at 2 µM; hits give high values
Sequence of L-lactate dehydrogenase (Plasmodium falciparum (isolate CDC / Honduras)) (Q27743 whole entry, looked up): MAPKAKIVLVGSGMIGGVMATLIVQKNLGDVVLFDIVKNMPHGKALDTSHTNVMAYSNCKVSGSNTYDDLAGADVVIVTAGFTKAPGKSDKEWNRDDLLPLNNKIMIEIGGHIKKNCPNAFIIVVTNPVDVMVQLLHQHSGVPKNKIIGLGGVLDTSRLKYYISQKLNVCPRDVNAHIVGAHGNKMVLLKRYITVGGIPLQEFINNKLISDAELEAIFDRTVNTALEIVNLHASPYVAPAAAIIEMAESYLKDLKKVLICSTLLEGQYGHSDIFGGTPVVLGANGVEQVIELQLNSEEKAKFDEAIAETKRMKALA

[4] = inhibition of 3D7 malaria parasite growth – strain 3D7 (AID 2306);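 also: 0% = DMSO wells and 100% = chloroquine plus artemisinin control wells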; details: P. falciparum 3D7 erythrocytic growth, LDH absorbance, 72 h; at 2 µM; hits give high values
[5] = target: Calcium-dependent protein kinase 1 (Plasmodium falciparum (isolate 3D7)) (UniProt P62344); experiment: PfCDPK1 kinase inhibitors, biochemical, TCAMS library (AID 1159585; cut-off not given, nearly all actives have IC50 up to about 0.98 µM;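 also: inhibitors leave more ATP so luminescence rises with inhibition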); details: recombinant PfCDPK1, Kinase-Glo ATP depletion luminescence
Sequence of Calcium-dependent protein kinase 1 (Plasmodium falciparum (isolate 3D7)) (P62344 whole entry, looked up): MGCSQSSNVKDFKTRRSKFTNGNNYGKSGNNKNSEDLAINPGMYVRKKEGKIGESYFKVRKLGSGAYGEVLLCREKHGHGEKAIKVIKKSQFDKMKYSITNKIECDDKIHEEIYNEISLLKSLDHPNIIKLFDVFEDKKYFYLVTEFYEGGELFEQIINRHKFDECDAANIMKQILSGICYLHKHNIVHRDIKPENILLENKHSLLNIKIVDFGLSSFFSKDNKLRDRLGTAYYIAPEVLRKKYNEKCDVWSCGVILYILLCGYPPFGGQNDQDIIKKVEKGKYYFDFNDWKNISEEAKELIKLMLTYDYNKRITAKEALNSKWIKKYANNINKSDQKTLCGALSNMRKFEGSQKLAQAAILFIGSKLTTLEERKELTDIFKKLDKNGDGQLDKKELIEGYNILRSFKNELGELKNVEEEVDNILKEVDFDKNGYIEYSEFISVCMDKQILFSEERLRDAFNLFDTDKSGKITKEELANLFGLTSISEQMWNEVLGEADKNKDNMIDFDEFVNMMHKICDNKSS

[6] = target: Plasmodium falciparum protein kinase 6 (PK6, PF3D7_1337100) (UniProt Q8IDW1); experiment: PfPK6 kinase inhibitors, biochemical, TCAMS library (AID 1159586); details: recombinant PfPK6, Kinase-Glo ATP depletion luminescence
Sequence of Plasmodium falciparum protein kinase 6 (PK6, PF3D7_1337100) (Q8IDW1 1-305): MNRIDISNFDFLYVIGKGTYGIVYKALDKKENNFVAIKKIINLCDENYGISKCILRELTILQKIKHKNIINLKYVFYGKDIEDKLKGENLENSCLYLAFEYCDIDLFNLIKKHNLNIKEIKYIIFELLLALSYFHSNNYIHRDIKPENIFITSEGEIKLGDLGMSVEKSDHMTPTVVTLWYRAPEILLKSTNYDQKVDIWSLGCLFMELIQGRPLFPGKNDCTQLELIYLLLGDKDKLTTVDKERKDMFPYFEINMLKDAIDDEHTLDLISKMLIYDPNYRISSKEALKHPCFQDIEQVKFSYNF

[7] = target: Protein kinase 7 (PK7), Plasmodium falciparum 3D7 (PF3D7_0213400) (UniProt Q7YTF7); experiment: inhibition of Plasmodium PK7 catalytic activity – biochemical, TCAMS antimalarial set, Kinase-Glo luminescence (AID 1159587); details: recombinant PfPK7, Kinase-Glo ATP depletion luminescence
Sequence of Protein kinase 7 (PK7), Plasmodium falciparum 3D7 (PF3D7_0213400) (Q7YTF7 1-343): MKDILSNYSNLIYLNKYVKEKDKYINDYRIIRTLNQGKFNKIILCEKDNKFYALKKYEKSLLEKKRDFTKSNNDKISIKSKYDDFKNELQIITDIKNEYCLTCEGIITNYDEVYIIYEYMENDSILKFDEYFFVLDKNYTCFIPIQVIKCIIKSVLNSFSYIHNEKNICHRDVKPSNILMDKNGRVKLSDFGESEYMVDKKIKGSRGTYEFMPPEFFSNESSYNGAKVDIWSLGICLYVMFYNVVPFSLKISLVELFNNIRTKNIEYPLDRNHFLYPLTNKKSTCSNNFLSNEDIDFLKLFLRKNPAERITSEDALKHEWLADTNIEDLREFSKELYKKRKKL

[8] = target: Calcium-dependent protein kinase 4 (Plasmodium falciparum (isolate 3D7)) (UniProt Q8IBS5); experiment: PfCDPK4 kinase inhibitors, biochemical, TCAMS library (AID 1159588; cut-off not given, nearly all actives have IC50 up to about 0.91 µM); details: recombinant PfCDPK4, Kinase-Glo ATP depletion luminescence
Sequence of Calcium-dependent protein kinase 4 (Plasmodium falciparum (isolate 3D7)) (Q8IBS5 whole entry, looked up): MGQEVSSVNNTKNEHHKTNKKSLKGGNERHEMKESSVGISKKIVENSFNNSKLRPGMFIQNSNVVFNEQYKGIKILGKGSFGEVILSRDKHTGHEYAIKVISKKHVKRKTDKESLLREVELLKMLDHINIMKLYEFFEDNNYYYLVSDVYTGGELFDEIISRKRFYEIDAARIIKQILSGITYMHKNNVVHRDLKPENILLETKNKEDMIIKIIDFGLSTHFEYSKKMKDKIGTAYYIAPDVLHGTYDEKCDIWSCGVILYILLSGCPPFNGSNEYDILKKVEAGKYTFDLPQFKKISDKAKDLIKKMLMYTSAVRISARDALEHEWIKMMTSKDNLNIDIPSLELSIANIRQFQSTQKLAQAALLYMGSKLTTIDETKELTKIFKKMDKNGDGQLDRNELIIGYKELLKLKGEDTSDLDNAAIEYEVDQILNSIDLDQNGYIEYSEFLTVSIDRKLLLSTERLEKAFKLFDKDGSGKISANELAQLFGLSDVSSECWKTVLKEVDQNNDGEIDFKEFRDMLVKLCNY

O=C(/C=C/c1ccc(Cl)c(Cl)c1)NC1CCC(CN2CCC(Cc3c[nH]c4ccccc34)CC2)CC1 (configuration not stated)
active: growth inhibition [4] 101%
inactive: growth inhibition [1] 9% | inhibition [2] 25% | inhibition [3] -7% | outcome [5] | outcome [6] | outcome [7] | outcome [8]

Cc1cccc(CN2CCC(C(=O)Nc3ccc(-c4nc5ccccc5[nH]4)cc3)CC2)n1
active: growth inhibition [4] 96%
inactive: growth inhibition [1] 3% | inhibition [2] -9% | inhibition [3] 6% | outcome [5] | outcome [6] | outcome [7] | outcome [8]

CCCCNCc1ccc(-c2nc(CN(Cc3ccc(Cl)c(Cl)c3)C(=O)CN(C)C)cs2)cc1
active: growth inhibition [1] 51% | growth inhibition [4] 100%
inactive: inhibition [2] 36% | inhibition [3] 7% | outcome [5] | outcome [6] | outcome [7] | outcome [8]

CC(CN(C)C)C(=O)Nc1ccc(-c2ccc(-c3nc4ccccc4[nH]3)cc2)cc1 (configuration not stated)
inactive: inhibition [2] 2% | inhibition [3] -3% | outcome [5] | outcome [6] | outcome [7] | outcome [8]
active: growth inhibition [1] 83% | growth inhibition [4] 99%

Cc1nc(-c2cccc(Nc3nccc(NCC(O)c4ccccc4C)n3)c2)cs1 (configuration not stated)
active: growth inhibition [4] 92%
inactive: growth inhibition [1] 14% | inhibition [2] 38% | inhibition [3] -2% | outcome [5] | outcome [6] | outcome [7] | outcome [8]

CC1(C)N=C(N)N=C(N)N1c1ccc(Oc2ccccc2)cc1
active: growth inhibition [4] 98%
inactive: growth inhibition [1] 3% | inhibition [2] 13% | inhibition [3] -6% | outcome [5] | outcome [6] | outcome [7] | outcome [8]

CC1(C)N=C(N)N=C(N)N1OCOc1ccc(Cl)cc1
active: growth inhibition [1] 96% | inhibition [2] 68% | growth inhibition [4] 94%
inactive: inhibition [3] 6% | outcome [5] | outcome [6] | outcome [7] | outcome [8]

CC(C)c1ccc(C(NC(=O)C2CCCCC2)c2ccc3cccnc3c2O)cc1 (configuration not stated)
inactive: inhibition [2] 46% | inhibition [3] -8% | outcome [5] | outcome [6] | outcome [7] | outcome [8]
active: growth inhibition [1] 70% | growth inhibition [4] 89%

CCNc1cc(C(=O)N[C@@H](Cc2ccccc2)[C@H](O)CNC(C)CCCC(C)C)cc(N2CCCS2(=O)=O)c1 (some centres not stated)
active: growth inhibition [1] 98% | growth inhibition [4] 99%
inactive: inhibition [2] 2% | inhibition [3] 5% | outcome [5] | outcome [6] | outcome [7] | outcome [8]

O=C(c1ccccc1)N(Cc1ccccc1-c1ccc(CNCCc2ccccc2)cc1)C1CCN(Cc2ccccc2)CC1
inactive: inhibition [3] -7% | outcome [5] | outcome [6] | outcome [7] | outcome [8]
active: growth inhibition [1] 69% | inhibition [2] 95% | growth inhibition [4] 95%

CC(C)C[C@H](NC(=O)c1ccc(OCCN2CCOCC2)cc1)C(=O)N[C@H](/C=N/N1CC(=O)NC1=O)CCc1ccccc1
inactive: inhibition [2] 10% | inhibition [3] 0% | outcome [5] | outcome [6] | outcome [7] | outcome [8]
active: growth inhibition [1] 67% | growth inhibition [4] 88%

COc1ccc2ncc(Cl)c([C@H](O)CN3CCC(NCc4cc5c(cn4)OCCO5)CC3)c2c1
active: growth inhibition [1] 100% | growth inhibition [4] 100%
inactive: inhibition [2] 10% | inhibition [3] 1% | outcome [5] | outcome [6] | outcome [7] | outcome [8]

COc1cc2nc(C)nc(Nc3cccc(Br)c3)c2cc1OC
inactive: inhibition [2] 0% | inhibition [3] -8% | outcome [5] | outcome [6] | outcome [7] | outcome [8]
active: growth inhibition [1] 82% | growth inhibition [4] 101%

COc1ccc2c(NN=Cc3ccccc3F)ccnc2c1
active: growth inhibition [1] 99% | growth inhibition [4] 98%
inactive: inhibition [2] 15% | inhibition [3] 0% | outcome [5] | outcome [6] | outcome [7] | outcome [8]

COc1cc(C(C)C)nc2ccc(NC(=O)c3ccc(C(=O)Nc4ccc5nc(C(C)C)cc(OC)c5c4)cc3)cc12
active: growth inhibition [1] 72% | growth inhibition [4] 95%
inactive: inhibition [2] 39% | inhibition [3] 0% | outcome [5] | outcome [6] | outcome [7] | outcome [8]

Cc1ccc(NC(=O)c2cccc(CN3CCCN(CC4CCCCC4)CC3)c2)cc1F
active: growth inhibition [4] 85%
inactive: growth inhibition [1] 42% | inhibition [2] 22% | inhibition [3] -2% | outcome [5] | outcome [6] | outcome [7] | outcome [8]

CCC[C@@H]([C@@H](CC1CCCCC1)C(=O)N[C@H](C(=O)Nc1nccs1)C(C)(C)SCCOCCOCC)N(O)C=O
active: growth inhibition [1] 97% | growth inhibition [4] 100%
inactive: inhibition [2] 40% | inhibition [3] -5% | outcome [5] | outcome [6] | outcome [7] | outcome [8]

CC(=O)N(C)c1cccc(C(=O)Nc2cccc(-c3ccc(-c4nc5ccc(C(F)(F)F)cc5[nH]4)cc3)c2)c1
inactive: growth inhibition [1] 31% | inhibition [3] -2% | outcome [5] | outcome [6] | outcome [7] | outcome [8]
active: inhibition [2] 63% | growth inhibition [4] 90%

COc1cc2nc(NCC3CCN(c4nc(N)c5cc(OC)c(OC)cc5n4)CC3)nc(N)c2cc1OC
inactive: inhibition [2] 12% | inhibition [3] -2% | outcome [5] | outcome [6] | outcome [7] | outcome [8]
active: growth inhibition [1] 73% | growth inhibition [4] 92%

CC(C)CC(=O)N1CCNC[C@@H]1C(=O)NCCSCc1c(F)cccc1Cl
active: growth inhibition [4] 86%
inactive: growth inhibition [1] 3% | inhibition [2] 1% | inhibition [3] 0% | outcome [5] | outcome [6] | outcome [7] | outcome [8]

CN(C)Cc1ccc(-c2cc3c(Nc4ccc(OCc5cccc(F)c5)c(Cl)c4)ncnc3s2)[nH]1
active: growth inhibition [1] 84% | growth inhibition [4] 100%
inactive: inhibition [2] 8% | inhibition [3] -1% | outcome [5] | outcome [6] | outcome [7] | outcome [8]

O=C(Cc1cc(F)cc(F)c1)NC1CCN(c2ccnc3cc(Cl)ccc23)C1 (configuration not stated)
active: growth inhibition [1] 101% | growth inhibition [4] 82%
inactive: inhibition [2] 13% | inhibition [3] 0% | outcome [5] | outcome [6] | outcome [7] | outcome [8]

COC(=O)c1ccc2nc(-c3ccc(/C=C/C(=O)NCc4ccc(Cl)c(Cl)c4)cc3)[nH]c2c1
inactive: growth inhibition [1] 3% | inhibition [2] 13% | inhibition [3] -3% | outcome [5] | outcome [6] | outcome [7] | outcome [8]
active: growth inhibition [4] 81%

CC(Oc1ccc(Cl)cc1)C(=O)N(C)C1CCN(CCCCCNC(=O)/C=C/c2ccc(Cl)c(Cl)c2)CC1 (configuration not stated)
active: inhibition [2] 61% | growth inhibition [4] 85%
inactive: growth inhibition [1] 10% | inhibition [3] -2% | outcome [5] | outcome [6] | outcome [7] | outcome [8]

Cc1ccc2nc(C)cc(NN=Cc3cccc([N+](=O)[O-])c3)c2c1
inactive: inhibition [2] 0% | inhibition [3] 1% | outcome [5] | outcome [6] | outcome [7] | outcome [8]
active: growth inhibition [1] 99% | growth inhibition [4] 102%

O=C(NCCc1ccccc1)N(Cc1ccccc1-c1cccc(CNCc2ccc3c(c2)OCO3)c1)C1CCN(Cc2ccccc2)CC1
inactive: inhibition [2] 29% | inhibition [3] 5% | outcome [5] | outcome [6] | outcome [7] | outcome [8]
active: growth inhibition [1] 77% | growth inhibition [4] 93%

O=C(Nc1ccc(-c2ccc(-c3nc4ccc(C(F)(F)F)cc4[nH]3)s2)cc1)c1ccoc1
active: growth inhibition [1] 54% | growth inhibition [4] 94%
inactive: inhibition [2] 9% | inhibition [3] 3% | outcome [5] | outcome [6] | outcome [7] | outcome [8]

N=c1n(CCN2CCCCC2)c2ccccc2n1CC(O)c1cccc(Br)c1 (configuration not stated)
active: growth inhibition [4] 86%
inactive: growth inhibition [1] 33% | inhibition [2] 25% | inhibition [3] -1% | outcome [5] | outcome [6] | outcome [7] | outcome [8]

CC(C)C(C(=O)n1cc2c(ccc3nc(N)nc(N)c32)n1)C(C)C
inactive: growth inhibition [1] 49% | inhibition [3] -6% | outcome [5] | outcome [6] | outcome [7] | outcome [8]
active: inhibition [2] 58% | growth inhibition [4] 98%

N=C(N)c1cc(Cl)cc(NC(=O)Nc2cc(Cl)cc(C(=N)N)c2)c1
active: growth inhibition [1] 92% | growth inhibition [4] 92%
inactive: inhibition [2] 4% | inhibition [3] -7% | outcome [5] | outcome [6] | outcome [7] | outcome [8]

c1ccc(COc2ccc(Nc3ncnc4cnc(-c5ccc(CN6CCCCC6)o5)cc34)cc2)cc1
active: growth inhibition [4] 90%
inactive: growth inhibition [1] 13% | inhibition [2] -14% | inhibition [3] -5% | outcome [5] | outcome [6] | outcome [7] | outcome [8]

O=C(Nc1ccc(-c2ccc(-c3nc4ccc(C(F)(F)F)cc4[nH]3)s2)cc1)c1cnc[nH]1
inactive: inhibition [3] 5% | outcome [5] | outcome [6] | outcome [7] | outcome [8]
active: growth inhibition [1] 61% | inhibition [2] 66% | growth inhibition [4] 92%

COc1ccc(C(=O)NC(Nc2ccc([N+](=O)[O-])cc2)C(Cl)(Cl)Cl)cc1 (configuration not stated)
active: growth inhibition [1] 83% | growth inhibition [4] 95%
inactive: inhibition [2] 15% | inhibition [3] 1% | outcome [5] | outcome [6] | outcome [7] | outcome [8]

Cc1cc(F)ccc1-c1nc(N(C)CCN(C)C(=O)N(C)c2ccccc2)nc2c1ccc(=O)n2-c1c(F)cccc1F
inactive: inhibition [2] -1% | inhibition [3] 2% | outcome [5] | outcome [6] | outcome [7] | outcome [8]
active: growth inhibition [1] 77% | growth inhibition [4] 87%

COc1ccc2nccc([C@@H](O)CN3CCC(NCc4cc5cccc(OCc6ccccc6)c5[nH]4)CC3)c2c1
inactive: growth inhibition [1] 40% | inhibition [2] 13% | inhibition [3] 1% | outcome [5] | outcome [6] | outcome [7] | outcome [8]
active: growth inhibition [4] 101%

CCCCOc1cc(C)nc2ccc(NC(=O)COCC(=O)Nc3ccc4nc(C)cc(OCCCC)c4c3)cc12
inactive: growth inhibition [1] 28% | inhibition [2] -11% | inhibition [3] -3% | outcome [5] | outcome [6] | outcome [7] | outcome [8]
active: growth inhibition [4] 90%

c1cc(CNC2CCN(CC3CCCCC3)CC2)cc(-n2ccnc2)c1
active: growth inhibition [1] 97% | growth inhibition [4] 102%
inactive: inhibition [2] 3% | inhibition [3] 1% | outcome [5] | outcome [6] | outcome [7] | outcome [8]

CC(C)OCCCNC(=O)c1nc(-c2cccc(C(F)(F)F)c2)sc1C(C)C
active: growth inhibition [4] 94%
inactive: growth inhibition [1] 34% | inhibition [2] -7% | inhibition [3] -8% | outcome [5] | outcome [6] | outcome [7] | outcome [8]

NC(=O)c1ccsc1NC(=O)CNC(c1ccccc1)c1ccc(Cl)cc1 (configuration not stated)
inactive: inhibition [2] 25% | inhibition [3] -3% | outcome [5] | outcome [6] | outcome [7] | outcome [8]
active: growth inhibition [1] 89% | growth inhibition [4] 83%
